Measurements as given in PubChem BioAssay (EPA / NIEHS).
Results filed as inconclusive are left out. The source made the active and inactive calls. The calls were made as follows, unless noted: active = hit-call score of the fitted dose curve at least 0.9, where 1 is the maximum; inactive = score below 0.9.

Columns and labels:
[1] = target: Paired box protein Pax-6 (Homo sapiens) (UniProt P26367); assay: ATG_Pax6_CIS: Attagene CIS-FACTORIAL HepG2 Assay for human Paired Box 6 (PAX6) (AID 2282956); details: HepG2 CIS-FACTORIAL PAX6 reporter transcription, RNA readout; actives raise or lower the signal
Chain of Paired box protein Pax-6 (Homo sapiens) (P26367 whole entry, looked up): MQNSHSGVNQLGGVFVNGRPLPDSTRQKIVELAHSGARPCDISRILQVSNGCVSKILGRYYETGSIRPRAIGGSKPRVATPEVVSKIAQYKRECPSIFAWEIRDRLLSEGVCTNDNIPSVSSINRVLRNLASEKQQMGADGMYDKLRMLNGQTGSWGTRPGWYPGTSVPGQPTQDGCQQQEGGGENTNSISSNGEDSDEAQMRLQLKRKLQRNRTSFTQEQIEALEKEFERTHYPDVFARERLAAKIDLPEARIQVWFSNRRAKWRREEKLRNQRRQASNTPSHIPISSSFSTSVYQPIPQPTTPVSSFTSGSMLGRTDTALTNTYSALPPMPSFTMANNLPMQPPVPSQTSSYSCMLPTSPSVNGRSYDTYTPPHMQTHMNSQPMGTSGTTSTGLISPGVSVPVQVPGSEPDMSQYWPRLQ
In short: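 HepG2 cells transiently transfected with cis-promoter-driven multiplexed reporter units sensing endogenous transcription factor activity; 24 h chemical exposure. Reporter mRNA quantified by RT-PCR, 6-FAM labelling, HpaI digestion and capillary electrophoresis; bidirectional fit versus DMSO baseline.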

[2] = ATG_PXRE_CIS: Attagene CIS-FACTORIAL HepG2 Assay for human Pregnane X Receptor Element (PXRE) (AID 2282957); details: HepG2 Attagene CIS-FACTORIAL PXRE reporter, mRNA; actives raise or lower the signal
In short: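 HepG2 cells transiently transfected with cis-regulated multiple reporter transcription units; endogenous factor activity measured as reporter mRNA 24 h after dosing. RT-PCR, fluorescent primer extension, HpaI digestion, capillary electrophoresis; bidirectional fit versus DMSO baseline.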

[3] = ATG_PPRE_CIS: Attagene CIS-FACTORIAL HepG2 Assay for human Peroxisome Proliferator-activated Response Element (PPRE) (AID 2282958); details: HepG2 PPRE cis-element reporter, Attagene transcription factor profiling; actives raise or lower the signal
In short: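 Multiplexed reporter transcription units under cis-regulatory promoters were transfected into HepG2 cells to capture endogenous factor activity. A 24 h incubation preceded RNA isolation and fluorescent RT-PCR fragment analysis.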

[4] = ATG_RORE_CIS: Attagene CIS-FACTORIAL HepG2 Assay for human RAR-related Orphan Receptor Element (RORE) (AID 2282959); details: HepG2 Attagene cis-factorial RORE reporter, mRNA; actives raise or lower the signal
In short: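 Fluorescence intensity of reporter-specific cDNA fragments, separated by capillary electrophoresis, gives the signal. Source: HepG2 liver cells transiently transfected with cis-element reporters and exposed 24 h; DMSO-normalized bidirectional fit.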

[5] = ATG_Sox_CIS: Attagene CIS-FACTORIAL HepG2 Assay for human SRY-box transcription factor (SOX) (AID 2282960); details: HepG2 Attagene cis-factorial SOX reporter, mRNA; actives raise or lower the signal
In short: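 After 24 h of chemical treatment, transfected HepG2 reporter cells are lysed for total RNA. Transcript levels come from RT-PCR with labelled primer extension and capillary electrophoresis, analysed bidirectionally versus DMSO.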

[6] = target: Transcription factor Sp1 (Homo sapiens) (UniProt P08047); assay: ATG_Sp1_CIS: Attagene CIS-FACTORIAL HepG2 Assay for human Specificity Protein 1 (Sp1) (AID 2282961); details: HepG2 Sp1 cis-reporter transcription, actives raise or lower the signal
Chain of Transcription factor Sp1 (Homo sapiens) (P08047 whole entry, looked up): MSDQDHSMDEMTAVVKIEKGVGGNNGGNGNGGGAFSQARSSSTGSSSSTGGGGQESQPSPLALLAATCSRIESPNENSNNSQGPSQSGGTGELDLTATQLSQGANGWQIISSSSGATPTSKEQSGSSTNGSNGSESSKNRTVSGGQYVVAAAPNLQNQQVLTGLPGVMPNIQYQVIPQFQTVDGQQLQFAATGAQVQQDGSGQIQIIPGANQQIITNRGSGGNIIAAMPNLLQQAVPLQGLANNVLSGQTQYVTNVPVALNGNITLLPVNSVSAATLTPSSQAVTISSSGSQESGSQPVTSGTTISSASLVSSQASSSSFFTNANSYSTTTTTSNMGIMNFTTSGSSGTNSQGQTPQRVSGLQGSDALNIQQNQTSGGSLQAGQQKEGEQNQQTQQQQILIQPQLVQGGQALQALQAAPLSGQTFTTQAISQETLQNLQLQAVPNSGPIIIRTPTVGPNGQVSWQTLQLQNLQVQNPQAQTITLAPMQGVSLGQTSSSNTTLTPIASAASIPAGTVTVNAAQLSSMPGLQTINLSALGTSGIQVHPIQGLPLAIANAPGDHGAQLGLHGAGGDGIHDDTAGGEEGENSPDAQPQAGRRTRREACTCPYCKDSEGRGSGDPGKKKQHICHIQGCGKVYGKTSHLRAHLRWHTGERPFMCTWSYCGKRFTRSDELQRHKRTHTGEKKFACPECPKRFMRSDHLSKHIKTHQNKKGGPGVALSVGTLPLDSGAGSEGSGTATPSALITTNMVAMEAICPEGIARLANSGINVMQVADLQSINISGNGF
In short: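 Sp1-driven reporter mRNA, read as capillary electrophoresis fluorescence after RT-PCR, in transiently transfected HepG2 cells dosed for 24 h; signal change in either direction relative to DMSO.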

[7] = ATG_SREBP_CIS: Attagene CIS-FACTORIAL HepG2 Assay for human Sterol Regulatory Element Binding (SREBP) (AID 2282962); details: HepG2 Attagene cis-factorial SREBP reporter, mRNA; actives raise or lower the signal
In short: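 HepG2 cells transiently transfected with multiplexed cis-promoter reporter units sensing endogenous transcription factors; reporter mRNA measured 24 h after dosing by RT-PCR, 6-FAM labeling, HpaI digestion and capillary electrophoresis. Bidirectional fit versus DMSO.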

[8] = target: Signal transducer and activator of transcription 3 (Homo sapiens) (UniProt P40763); assay: ATG_STAT3_CIS: Attagene CIS-FACTORIAL HepG2 Assay for human Signal Transducer and Activator of Transcription 3 (STAT3) (AID 2282963); details: HepG2, Attagene cis-factorial STAT3 reporter transcription; actives raise or lower the signal
Chain of Signal transducer and activator of transcription 3 (Homo sapiens) (P40763 whole entry, looked up): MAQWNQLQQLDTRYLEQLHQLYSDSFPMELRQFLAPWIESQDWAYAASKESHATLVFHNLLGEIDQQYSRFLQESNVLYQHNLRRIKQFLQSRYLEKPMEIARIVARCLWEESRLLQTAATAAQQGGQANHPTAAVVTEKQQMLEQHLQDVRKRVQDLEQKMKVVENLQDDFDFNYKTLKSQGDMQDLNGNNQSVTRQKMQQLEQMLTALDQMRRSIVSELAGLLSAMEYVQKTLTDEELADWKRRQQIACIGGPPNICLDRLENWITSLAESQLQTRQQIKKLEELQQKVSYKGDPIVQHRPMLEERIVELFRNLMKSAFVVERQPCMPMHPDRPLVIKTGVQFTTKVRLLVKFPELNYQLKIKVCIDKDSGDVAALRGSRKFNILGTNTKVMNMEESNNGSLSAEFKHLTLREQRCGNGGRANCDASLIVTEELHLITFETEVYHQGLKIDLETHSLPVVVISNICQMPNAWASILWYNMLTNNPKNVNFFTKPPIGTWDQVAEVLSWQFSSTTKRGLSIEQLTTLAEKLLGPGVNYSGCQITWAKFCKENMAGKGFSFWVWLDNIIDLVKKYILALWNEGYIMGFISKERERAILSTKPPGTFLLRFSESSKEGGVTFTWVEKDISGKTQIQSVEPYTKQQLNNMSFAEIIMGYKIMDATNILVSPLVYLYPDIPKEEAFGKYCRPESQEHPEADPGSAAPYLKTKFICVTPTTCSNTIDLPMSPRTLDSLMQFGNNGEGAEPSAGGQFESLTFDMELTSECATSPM
In short: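 HepG2 cells transiently transfected with cis-element-driven multiple reporter transcription units; after 24 h chemical exposure, reporter mRNA measured by RT-PCR, 6-FAM primer-extension labelling, HpaI digestion and capillary electrophoresis. Bidirectional fitting versus DMSO baseline.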

[9] = ATG_TA_CIS: Attagene CIS-FACTORIAL HepG2 Assay for human TA Basal Promoter (AID 2282964); details: HepG2 Attagene CIS-factorial TA basal promoter reporter; actives raise or lower the signal
In short: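 Transient MRTU transfection of HepG2 preceded 24 h compound exposure. Reporter mRNA levels were then read by RT-PCR with capillary electrophoresis, and this background-control endpoint was fitted bidirectionally to DMSO.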

[10] = ATG_TCF_b_cat_CIS: Attagene CIS-FACTORIAL HepG2 Assay for human T-Cell-Factor with beta-catenin (TCF/b-cat) (AID 2282965); details: HepG2 TCF/beta-catenin cis-reporter transcription, actives raise or lower the signal
In short: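 Using capillary electrophoresis as the read-out, labelled reporter cDNA fragments from transiently transfected HepG2 were sized and quantified. Exposure lasted 24 hours; activity in either direction was referenced to DMSO.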

[11] = ATG_TAL_CIS: Attagene CIS-FACTORIAL HepG2 Assay for human TAL Basal Promoter (AID 2282966); details: HepG2 Attagene cis-factorial TAL promoter reporter; actives raise or lower the signal;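 also: background control endpoint measuring basal TAL promoter reporter mRNA not a specific factor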
In short: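 HepG2 cells were transiently transfected with promoter-driven multiplexed reporter units and dosed for 24 h. Reporter mRNA was measured by RT-PCR with capillary electrophoresis fluorescence; bidirectional fits used DMSO as baseline, serving as a background control.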

[12] = ATG_TGFb_CIS: Attagene CIS-FACTORIAL HepG2 Assay for human Transforming Growth Factor (TGF) (AID 2282967); details: HepG2 Attagene CIS TGFb reporter, mRNA transcription; actives raise or lower the signal
In short: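 After a 24-hour incubation with compound, transfected HepG2 cells were lysed for RNA; reporter cDNA was amplified, fluorescently end-labeled and separated by CE. DMSO served as baseline for bidirectional fits.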

[13] = ATG_VDRE_CIS: Attagene CIS-FACTORIAL HepG2 Assay for human Vitamin D Receptor Element (VDRE) (AID 2282968); details: HepG2 VDRE cis-reporter transcription, actives raise or lower the signal
In short: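 HepG2 cells transiently transfected with cis-element reporter units, dosed 24 h; reporter mRNA measured by RT-PCR, 6-FAM labeling, HpaI digestion and capillary electrophoresis. Activity fitted bidirectionally against DMSO baseline.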

[14] = target: Nuclear receptor subfamily 1 group I member 3 (Homo sapiens) (UniProt Q14994); assay: ATG_CAR_TRANS: Attagene TRANS-FACTORIAL HepG2 Assay for human Constitutive Androstane Receptor (CAR) (AID 2282969; active = hit-call score of the fitted dose curve at least 0.9, where 1 is the maximum;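 also: activators raise reporter mRNA above DMSO so AC50 marks induction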); details: HepG2 Attagene TRANS-FACTORIAL CAR reporter
Chain of Nuclear receptor subfamily 1 group I member 3 (Homo sapiens) (Q14994 whole entry, looked up, the tested form may be a part): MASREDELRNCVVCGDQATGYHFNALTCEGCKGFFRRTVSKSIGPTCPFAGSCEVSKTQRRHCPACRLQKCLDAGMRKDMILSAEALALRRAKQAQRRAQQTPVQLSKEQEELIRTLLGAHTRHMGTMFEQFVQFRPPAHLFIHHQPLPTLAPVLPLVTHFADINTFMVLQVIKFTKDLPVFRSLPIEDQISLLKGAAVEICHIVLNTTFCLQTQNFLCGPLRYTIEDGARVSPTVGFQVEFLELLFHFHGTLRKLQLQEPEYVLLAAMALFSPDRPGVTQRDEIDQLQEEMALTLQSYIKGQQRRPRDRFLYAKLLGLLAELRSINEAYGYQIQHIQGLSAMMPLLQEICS
In short: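 HepG2 cells transiently transfected with multiplexed GAL4-UAS reporter units expressing chimeric NR-Gal4 proteins; compound exposure 24 h. Reporter mRNA measured by RT-PCR, 6-FAM labelling, HpaI digestion and capillary electrophoresis; gain-of-signal fitted against DMSO baseline.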

[15] = target: X-box-binding protein 1 (Homo sapiens) (UniProt P17861); assay: ATG_Xbp1_CIS: Attagene CIS-FACTORIAL HepG2 Assay for human X-box Binding Protein 1 (XBP1) (AID 2282972); details: HepG2 XBP1 cis-element reporter, Attagene multiplex; actives raise or lower the signal
Chain of X-box-binding protein 1 (Homo sapiens) (P17861 whole entry, looked up): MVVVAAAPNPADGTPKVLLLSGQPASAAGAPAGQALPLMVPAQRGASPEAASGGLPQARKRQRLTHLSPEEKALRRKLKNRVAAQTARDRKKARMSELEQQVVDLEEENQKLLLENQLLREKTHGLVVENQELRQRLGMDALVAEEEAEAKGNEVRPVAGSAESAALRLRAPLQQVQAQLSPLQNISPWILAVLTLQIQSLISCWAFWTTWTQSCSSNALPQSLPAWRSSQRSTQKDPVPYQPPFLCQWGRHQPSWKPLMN
In short: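 HepG2 cells transiently transfected with multiple cis-element reporter units report endogenous TF activity; 24 h exposure, then reporter mRNA measured by RT-PCR, 6-FAM labelling, HpaI digestion and capillary electrophoresis. Bidirectional fitting versus DMSO.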

[16] = ATG_GAL4_TRANS: Attagene TRANS-FACTORIAL HepG2 Assay for GAL4 (Internal Marker) (AID 2282976; active = hit-call score of the fitted dose curve at least 0.9, where 1 is the maximum); details: HepG2 Attagene TRANS GAL4 internal marker reporter
In short: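 HepG2 cells transiently transfected with multiplexed GAL4-UAS reporter constructs were dosed for 24 h. Reporter mRNA was measured by RT-PCR, 6-FAM primer extension, HpaI digestion and capillary electrophoresis, and gain of signal was fitted relative to DMSO.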

[17] = target: Estrogen receptor (Homo sapiens) (UniProt P03372); assay: ATG_ERa_TRANS: Attagene TRANS-FACTORIAL HepG2 Assay for human Estrogen Receptor alpha (ERa) (AID 2282970; active = hit-call score of the fitted dose curve at least 0.9, where 1 is the maximum); details: HepG2 Attagene TRANS ERa GAL4 reporter, mRNA
Chain of Estrogen receptor (Homo sapiens) (P03372 whole entry, looked up, the tested form may be a part): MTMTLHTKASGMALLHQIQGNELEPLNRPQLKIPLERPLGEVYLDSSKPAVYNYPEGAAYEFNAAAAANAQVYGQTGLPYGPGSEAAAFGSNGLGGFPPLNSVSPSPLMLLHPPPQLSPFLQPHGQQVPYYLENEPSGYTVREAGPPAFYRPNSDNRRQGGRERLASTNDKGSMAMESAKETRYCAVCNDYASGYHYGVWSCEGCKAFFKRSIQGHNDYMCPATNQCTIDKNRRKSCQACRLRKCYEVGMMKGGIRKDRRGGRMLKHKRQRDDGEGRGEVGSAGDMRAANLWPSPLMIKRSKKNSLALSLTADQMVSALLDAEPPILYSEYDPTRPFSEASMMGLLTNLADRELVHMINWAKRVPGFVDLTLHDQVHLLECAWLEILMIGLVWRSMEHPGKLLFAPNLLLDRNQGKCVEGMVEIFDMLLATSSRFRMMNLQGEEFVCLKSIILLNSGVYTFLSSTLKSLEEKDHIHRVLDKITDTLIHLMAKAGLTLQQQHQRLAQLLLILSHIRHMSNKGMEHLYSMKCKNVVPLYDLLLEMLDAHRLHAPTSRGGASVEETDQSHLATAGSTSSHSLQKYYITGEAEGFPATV
In short: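 HepG2 cells transiently transfected with multiplexed GAL4-UAS reporter units; ERa activity read via exogenous chimeric NR-Gal4 protein. After 24 hour compound exposure, reporter mRNA measured by RT-PCR with 6-FAM labelling and capillary electrophoresis; gain-of-signal fitted relative to DMSO.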

[18] = ATG_M_19_TRANS: Attagene TRANS-FACTORIAL HepG2 Assay for M19 Transcription Factor (Internal Marker) (AID 2282974; active = hit-call score of the fitted dose curve at least 0.9, where 1 is the maximum); details: HepG2 Attagene TRANS-FACTORIAL M19 internal marker reporter
In short: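 Measured here: internal-marker reporter transcript from HepG2 cells transfected with MRTUs, harvested at 24 h. cDNA PCR products were 6-FAM labelled by primer extension, cut with HpaI for 2 h at 37 C, and resolved by CE.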

Measured: AC50

C=COCCOCCOCCOC=C
not listed: [17] | [18]
inactive: all other assays above

CCOc1ccccc1OCC
active: [2] 24.9 µM
not listed: [12] | [14] | [16] | [17] | [18]
inactive: all other assays above

Clc1ccc2c(c1)C(N1CCNCC1)=Nc1ccccc1O2
active: [1] 41.1 µM | [17] 50.1 µM | [15] 33.4 µM
not listed: [13] | [14] | [18]
inactive: all other assays above

O=C[C@@H](O)[C@H](O)[C@H](O)CO
not listed: [13] | [17] | [18]
inactive: all other assays above

CC(O)C(C)O (stereo not drawn)
not listed: [13] | [14] | [15] | [17]
inactive: all other assays above
